Consider 1 molecule from the supplement of paper PMC8728848.

This excerpt belongs to a sample that is enriched for the strongest signals.

Test in all cases: glycan array binding signal (z-score within array); higher = stronger binding
Conditions in all cases: glycan notation: IUPAC condensed, linker removed

For experiment [1], the target named is Fuc(a1-2)Gal(b1-4)GlcNAc(b1-2)Man(a1-3)[Fuc(a1-2)Gal(b1-4)GlcNAc(b1-2)Man(a1-6)]Man(b1-4)GlcNAc(b1-4)GlcNAc. The procedure, abridged:
(§1)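 From the Consortium for Functional Glycomics database, 3228 arrays were curated, keeping only those whose protein sequence was available. Binding is given as a within-array Z-score averaged across arrays sharing a protein sequence and across linkers. Negative Z-scores can be read as non-binding.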

For experiment [2], the target named is Fuc(a1-2)Gal(b1-4)[Fuc(a1-3)]GlcNAc(b1-2)Man(a1-3)[Fuc(a1-2)Gal(b1-4)[Fuc(a1-3)]GlcNAc(b1-2)Man(a1-6)]Man(b1-4)GlcNAc(b1-4)[Fuc(a1-6)]GlcNAc. In short, it runs like this: as §1
Experiment [3] deals with Fuc(a1-2)Gal(b1-4)[Fuc(a1-3)]GlcNAc(b1-3)GalNAc. The procedure, abridged:
as §1

For experiment [4], the target named is Fuc(a1-2)Gal3S(b1-4)GlcNAc. In short, it runs like this:
as §1

The target in a further experiment is Fuc(a1-2)Gal6S(b1-4)Glc. The procedure, abridged:
as §1

The target of experiment [5] is Fuc(a1-2)[GalNAc(a1-3)]Gal(b1-4)GlcNAc(b1-2)Man(a1-3)[Fuc(a1-2)[GalNAc(a1-3)]Gal(b1-4)GlcNAc(b1-2)Man(a1-6)]Man(b1-4)GlcNAc(b1-4)[Fuc(a1-6)]GlcNAc. In short, it runs like this: as §1
Experiment [6] concerns the target Fuc(a1-3)[Gal(b1-4)]GlcNAc(b1-2)Man(a1-3)[Fuc(a1-3)[Gal(b1-4)]GlcNAc(b1-2)Man(a1-6)]Man(b1-4)GlcNAc(b1-4)[Fuc(a1-6)]GlcNAc. The procedure, abridged: as §1
A further experiment addresses Gal(a1-3)Gal(b1-4)GlcNAc. In short, it runs like this:
as §1

Experiment [7] concerns the target Gal(a1-3)Gal(b1-4)GlcNAc(b1-2)Man(a1-3)[Gal(a1-3)Gal(b1-4)GlcNAc(b1-2)Man(a1-6)]Man(b1-4)GlcNAc(b1-4)GlcNAc. In short, it runs like this: as §1
Experiment [8] concerns the target Gal(a1-4)Gal(b1-3)GlcNAc(b1-2)Man(a1-3)[Gal(a1-4)Gal(b1-3)GlcNAc(b1-2)Man(a1-6)]Man(b1-4)GlcNAc(b1-4)GlcNAc. In short, it runs like this:
as §1

For experiment [9], the target named is Gal(a1-4)Gal(b1-4)GlcNAc(b1-2)Man(a1-3)[Gal(a1-4)Gal(b1-4)GlcNAc(b1-2)Man(a1-6)]Man(b1-4)GlcNAc(b1-4)GlcNAc. In short, it runs like this: as §1
The target in the next experiment is Gal(b1-3)Gal(b1-4)GlcNAc. The procedure, abridged: as §1
The target of experiment [10] is Gal(b1-3)GalNAc(b1-3)Gal(a1-4)Gal(b1-4)Glc. The procedure, abridged: as §1
For another experiment, the target named is Gal(b1-3)GlcNAc(b1-2)Man. The procedure, abridged:
as §1

Experiment [11] deals with Gal(b1-3)GlcNAc(b1-2)Man(a1-3)[Gal(b1-3)GlcNAc(b1-2)Man(a1-6)]Man(b1-4)GlcNAc(b1-4)GlcNAc. The procedure, abridged: as §1
Experiment [12] has as its target Gal(b1-3)[Fuc(a1-4)]GlcNAc(b1-2)Man(a1-3)[Gal(b1-3)[Fuc(a1-4)]GlcNAc(b1-2)Man(a1-6)]Man(b1-4)GlcNAc(b1-4)[Fuc(a1-6)]GlcNAc. In short, it runs like this: as §1
Experiment [13] has as its target Gal(b1-4)GalNAc(a1-3)[Fuc(a1-2)]Gal(b1-4)GlcNAc. The procedure, abridged: as §1
Experiment [14] deals with Gal(b1-4)GlcNAc(b1-2)Man(a1-3)Man(b1-4)GlcNAc(b1-4)GlcNAc. The procedure, abridged: as §1
Experiment [15] deals with Gal(b1-4)GlcNAc(b1-2)Man(a1-3)[Gal(b1-4)GlcNAc(b1-2)Man(a1-6)]Man(b1-4)GlcNAc(b1-4)[Fuc(a1-6)]GlcNAc. In short, it runs like this: as §1
For experiment [16], the target named is Gal(b1-4)GlcNAc(b1-2)Man(a1-6)[GlcNAc(b1-2)Man(a1-3)]Man(b1-4)GlcNAc(b1-4)GlcNAc. The procedure, abridged:
as §1

Experiment [17] concerns the target Gal(b1-4)GlcNAc(b1-2)[Gal(b1-4)GlcNAc(b1-6)]Man(a1-6)[Gal(b1-4)GlcNAc(b1-2)Man(a1-3)]Man(b1-4)GlcNAc(b1-4)GlcNAc. In short, it runs like this:
as §1

Experiment [18] addresses Gal(b1-4)GlcNAc(b1-3)Gal(b1-4)GlcNAc(b1-2)Man(a1-3)[Gal(b1-4)GlcNAc(b1-3)Gal(b1-4)GlcNAc(b1-2)Man(a1-6)]Man(b1-4)GlcNAc(b1-4)[Fuc(a1-6)]GlcNAc. The procedure, abridged:
as §1

Experiment [19] addresses Gal(b1-4)GlcNAc(b1-3)Gal(b1-4)GlcNAc(b1-2)[Gal(b1-4)GlcNAc(b1-3)Gal(b1-4)GlcNAc(b1-6)]Man(a1-6)[Gal(b1-4)GlcNAc(b1-3)Gal(b1-4)GlcNAc(b1-2)Man(a1-3)]Man(b1-4)GlcNAc(b1-4)GlcNAc. The procedure, abridged:
as §1

Experiment [20] deals with Gal(b1-4)GlcNAc(b1-3)Gal(b1-4)GlcNAc(b1-3)Gal(b1-4)GlcNAc(b1-3)Gal(b1-4)GlcNAc(b1-2)Man(a1-3)[Gal(b1-4)GlcNAc(b1-3)Gal(b1-4)GlcNAc(b1-3)Gal(b1-4)GlcNAc(b1-3)Gal(b1-4)GlcNAc(b1-2)Man(a1-6)]Man(b1-4)GlcNAc(b1-4)[Fuc(a1-6)]GlcNAc. In short, it runs like this:
as §1

B1: PX9961T-pdi-555-33-555 (Parabacteroides distasonis) (protein)
chain: FDEETAFQSPTLVYVNTVASLYNNMFKIMGNDRHVYDLNTFSSDEAMLPCRIGDWEDGGLWQNIFLHRWGTMNDLTKNSWDFLYEQIGKCNQSVDKLQAFAEEQPDVEYFKVYLEEVRAVRAFFYYELLDLFARVPLVTSSTTPMSEVKQSERSVVFNFVRSELEEALPYLSDNRSNQKGEYYGRITKPVAYMILAKLALNAEVYADDNWTDGNRPAGKNIKFTVDGKEMNAWEATIAYVDKLEALGYKLQGNFSENFAVANETSVENIFTVPMDPVAYPDAKDYNLVRTRHYDHATAYGQSGWNGSCATVKAMNVFKFGTADEDPRCKLTYFTGEVTGPDGKTIYTEWDGQKVPLKYEPNAPKVYMDASDGLLVKTAGARMAKYEFDQNAQDGGNLHGNDCVIFRFADALLMKAEAKIRLGQNGDDEVNQVRNRVGAKPLQNVTLDTLLDERMLELAWEGVRRQDLIRFGKFTEATVDRYVGVKHFASSLDYQEDKTGYTTVFSIYADILSLNPNLTQNPGY
B1: the “glycan array binding signal (z-score)” value in experiment [1] was 1.91; in [2] it was 0.323; in [3] it was -0.359; in experiment [4], -0.354; with Fuc(a1-2)Gal6S(b1-4)Glc, -0.589; in [5], 2.12. For the same molecule, the “glycan array binding signal (z-score)” value in experiment [6] was -0.637; with Gal(a1-3)Gal(b1-4)GlcNAc, 0.037; in [7], 0.963; in experiment [8] it was 2.7; in [9], 1.51; with Gal(b1-3)Gal(b1-4)GlcNAc, -0.663. In addition, the “glycan array binding signal (z-score)” value in experiment [10] was -0.576; with Gal(b1-3)GlcNAc(b1-2)Man, 0.661; in experiment [11], -0.248; in experiment [12], -0.151; in [13], -0.527; in [14], -0.441. For the same molecule, the “glycan array binding signal (z-score)” value in [15] is 0.171; in experiment [16] it was -0.306; in experiment [17] it was -0.161; in experiment [18], 0.672; in [19] it was 1.53; in experiment [20], 0.109.
